Among all 1,400 compounds or so, about 1,000 (71%) were called active. No rule for the calls is given here. So high a share suggests a set chosen from earlier hits. A selection follows. Results with a measured potency or affinity are listed apart.
Experiment: blockers of HIV-1 envelope-mediated cell-cell fusion – cherry-pick, dose response (AID 652057)
Details: HeLa-JRFL Env/CEM21 cell fusion, luciferase; series mostly up to 35 µM

Activity change, negative = inhibition, inactive:
Cc1nn(C)c(C)c1CN(C)S(=O)(=O)c1ccc2ccccc2c1
O=C(C[C@H]1C[C@H]2c3cc(NC(=O)NC4CCCC4)ccc3O[C@H]2[C@@H](CO)O1)NC1CCCCC1
COc1ccccc1S(=O)(=O)n1cc(Cc2ccccc2)c(N)n1
COc1ccc(S(=O)(=O)N[C@@H]2CC[C@@H](CC(=O)NCCc3ccncc3)O[C@@H]2CO)cc1
O=C(NCC[C@@H]1CC[C@@H](NS(=O)(=O)c2ccccc2F)[C@@H](CO)O1)c1ccc(F)cc1
CC1CN(S(=O)(=O)c2cc(C(=O)NCCC3=CCCCC3)ccc2Cl)CC(C)O1 (configuration not stated)
O=C(Nc1ccc(F)cc1)Nc1ccc2c(c1)[C@H]1C[C@@H](CC(=O)N3CCCCC3)O[C@H](CO)[C@H]1O2
CO[C@@H]1CN(C)C(=O)c2cc(NC(=O)Nc3ccc(Cl)cc3)ccc2OC[C@H](C)N(C)C[C@H]1C
CCOc1ccccc1C(=O)NCC(=O)NNC(=O)CN(C)S(=O)(=O)c1ccc(Cl)cc1
COc1cccc(S(=O)(=O)N[C@H]2CC[C@H](CC(=O)NCc3ccncc3)O[C@@H]2CO)c1
CCOC(=O)CN1CCCc2nc(C)c(C)cc21
C[C@@H]1CN([C@@H](C)CO)S(=O)(=O)c2ccc(-c3ccccc3)cc2O[C@H]1CN(C)S(C)(=O)=O
CO[C@H]1CN(C)C(=O)c2cc(NC(=O)c3ccc(F)cc3)ccc2OC[C@H](C)N(C(=O)CN(C)C)C[C@@H]1C
CC(CCc1ccco1)NC(=O)CCc1nnc2ccc(NCc3ccccc3Cl)nn12 (configuration not stated)
C[C@@H]1CN([C@@H](C)CO)C(=O)Cc2cc(NC(=O)NC3CCCCC3)ccc2O[C@@H]1CN(C)S(=O)(=O)c1ccc(Cl)cc1
CC1CCCC(C)N1CCCNC(=O)c1nn(C)c2c1CSc1ccccc1-2 (configuration not stated)
CCOc1ccc(NC2c3ccccc3C(=O)N2Cc2ccco2)cc1 (configuration not stated)
Cn1c(=O)oc2cc(S(=O)(=O)NCc3ccncc3)ccc21
O=C(C[C@@H]1C[C@H]2c3cc(NC(=O)C4CCOCC4)ccc3O[C@H]2[C@H](CO)O1)NCc1ccccc1F
Cc1noc(C)c1NC(=O)N(C)C[C@H]1OCCCC[C@H](C)Oc2ccc(NC(=O)c3ccccc3)cc2C(=O)N([C@H](C)CO)C[C@@H]1C
CC(C)NC(=O)Nc1ccc2c(c1)C(=O)N([C@@H](C)CO)C[C@H](C)[C@H](CN(C)C(=O)Nc1ccc(F)cc1)O2
COc1ccc(S(=O)(=O)n2ccc(-c3ccc(OCCN(C)c4ccccn4)cc3)n2)cc1
COc1ccccc1OCC(=O)c1[nH]c(C)c(C(C)=O)c1C
O=C(c1ccccc1)N1CCC(c2nc(-c3ccc(S(=O)(=O)NCC4CCCO4)cc3)no2)CC1 (configuration not stated)
C[C@@H]1CN([C@H](C)CO)C(=O)c2c(c3ccccc3n2C)-c2ccccc2CO[C@@H]1CN(C)S(=O)(=O)c1cccc(F)c1
C[C@@H]1CN([C@@H](C)CO)C(=O)c2cccc(NC(=O)c3ccc(-c4nccs4)cc3)c2O[C@H]1CN(C)CC1CC1
CCn1ncc(C2=NOC(C(=O)Nc3ccc(C)cc3)C2)c1C (configuration not stated)
C[C@H]1CN([C@@H](C)CO)C(=O)Cc2cc(N(C)C)ccc2O[C@H]1CN(C)CC1CC1
Cc1ccc2c(c1)C(=C(C#N)C#N)CCN2
O=C(Nc1ccc(N2CCN(C(=O)c3ccccc3)CC2)c(Cl)c1)c1cccnc1
CCCNC(=O)C[C@@H]1C[C@@H]2c3cc(NC(=O)Cc4ccncc4)ccc3O[C@@H]2[C@@H](CO)O1
C[C@H](CO)N1C[C@H](C)[C@@H](CN(C)C(=O)NC2CCCCC2)Oc2c(cccc2N(C)C)C1=O
CCCNC(=O)C[C@@H]1C[C@H]2c3cc(NC(=O)c4cccnc4)ccc3O[C@H]2[C@H](CO)O1
COc1ccc(CN(C)C[C@@H]2Oc3ccc(NC(=O)Nc4ccc(OC)cc4)cc3C(=O)N([C@H](C)CO)C[C@@H]2C)cc1
C[C@@H]1CN([C@@H](C)CO)C(=O)c2cc(NC(=O)c3ccccc3)ccc2O[C@@H](C)CCCCO[C@H]1CN(C)Cc1ccc(C(=O)O)cc1
C[C@@H]1CCCCO[C@H](CN(C)C)[C@H](C)CN([C@@H](C)CO)C(=O)c2cc(NS(=O)(=O)c3cn(C)cn3)ccc2O1
CNC[C@H]1Oc2c(NC(=O)Nc3ccc(C(F)(F)F)cc3)cccc2C(=O)N([C@@H](C)CO)C[C@H]1C
O=C(N[C@@H]1CC[C@H](CCNS(=O)(=O)c2ccc(F)cc2)O[C@@H]1CO)C1CC1
CC(C)CNS(=O)(=O)c1ccc(CCC(=O)N2CCN(Cc3ccc4c(c3)OCO4)CC2)cc1
O=C(COC(=O)c1cc(S(=O)(=O)N2CCOCC2)ccc1O)NCc1ccc2c(c1)OCO2
C[C@H]1NC(=O)[C@@]2(C)[C@H](c3ccccc3)[C@H]3COc4ccccc4[C@@H]3N2C1=O
COCC(=O)N1C[C@@H](C)[C@H](OC)CN(C)C(=O)c2ccc(NC(=O)c3ccc(OC)cc3)cc2OC[C@@H]1C
Nc1c(S(=O)(=O)c2ccccc2)cnc2c(-c3ccc(F)cc3)cnn12
Cc1cc(Cl)ccc1OCC(=O)NNC(=O)C1CSC2(C)CCC(=O)N12 (configuration not stated)
O=C(Nc1cccc(F)c1)c1cc(S(=O)(=O)N2CCC(C(=O)O)CC2)ccc1F
Nc1nc2c(ncn2[C@@H]2O[C@H](C(=O)NCC(c3ccccc3)c3ccccc3)[C@@H](O)[C@H]2O)c(=O)[nH]1
Nc1ncn([C@H]2C[C@H](O)[C@@H](CO)O2)c(=O)n1
CCc1cc2c(NCc3ccco3)ncnc2s1
N#C[C@H]1[C@@H](c2ccccc2/C=C/c2ccccc2)[C@@H](CO)N1S(=O)(=O)c1cccc(F)c1
O=C(Nc1ccc(CN2CCS(=O)(=O)CC2)cc1)c1ccc(C(F)(F)F)cc1
Cc1ccc(-n2nnnc2-c2cnn(-c3ccc(F)cc3)c2C(F)(F)F)cc1
Cc1cccc(C)c1NC(=O)CCCSc1nnc(-c2ccc(Cl)cc2)n1-c1ccccc1
Cn1c(SCc2nc(-c3ccc(Cl)cc3)no2)nnc1-c1cccs1
COc1ccc(-c2c(C)nn3c(C(F)(F)F)cc(C)nc23)cc1
O=C(CN1CCN(Cc2ccc(Cl)cc2)C1=O)NCCCN1CCN(c2ccc(F)cc2)CC1
C[C@H]1CN([C@@H](C)CO)C(=O)c2cccc(NC(=O)C3CCCCC3)c2O[C@H]1CN(C)S(C)(=O)=O
COCC(=O)N(C)C[C@H]1Oc2ncc(Br)cc2C(=O)N([C@H](C)CO)C[C@H]1C
COc1ccccc1C#Cc1ccc([C@H]2[C@H](C#N)N(C(=O)C3CCCC3)[C@H]2CO)cc1
N#C[C@@H]1[C@H](c2ccc(-c3cccc(F)c3)cc2)[C@H](CO)N1C(=O)c1cccnc1
CCCNC(=O)N1[C@H](C#N)[C@H](c2ccc(-c3cccc(OC)c3)cc2)[C@@H]1CO
CCCNC(=O)N1[C@H](C#N)[C@H](c2ccc(-c3ccc(C(=O)N(C)C)cc3)cc2)[C@@H]1CO
O=S(=O)(NCC[C@H]1CC[C@H](NS(=O)(=O)c2ccccc2Cl)[C@H](CO)O1)c1ccc(Cl)cc1
O=S(=O)(NCC[C@@H]1CC[C@@H](NS(=O)(=O)c2ccccc2Cl)[C@H](CO)O1)c1ccc(Cl)cc1
COc1ccc(-c2nn(C)c(=O)c3ccccc23)cc1NC(=O)COc1ccccc1
COc1ccc(OCC(=O)Nc2cc(-c3nn(C)c(=O)c4ccccc34)ccc2OC)cc1
COc1ccc(NS(=O)(=O)c2ccc3c(c2)OCCO3)cc1OC
COc1ccc(N2CCn3c2nc2c3c(=O)n(CCCc3ccccc3)c(=O)n2C)c(OC)c1
CCOC(=O)C(C)Oc1cccc2c(=O)n(CC(=O)NCCc3ccc(OC)c(OC)c3)ccc12 (configuration not stated)
O=C(CCN1CCCCC1)N[C@H]1CC[C@H](CCn2cc(-c3ccccc3)nn2)O[C@@H]1CO
O=C(Cc1ccncc1)N[C@H]1CC[C@@H](CCn2cc(-c3ccccc3F)nn2)O[C@@H]1CO
COc1ccc(-c2cn(CC[C@H]3CC[C@H](NS(=O)(=O)c4ccccc4C)[C@H](CO)O3)nn2)cc1
O=C(CCN1CCCCC1)N[C@@H]1CC[C@@H](CCn2cc(-c3ccccc3)nn2)O[C@@H]1CO
Cc1ccc(C2CC(=O)c3cnc(N4CCc5ccccc5C4)nc3C2)cc1 (configuration not stated)
COc1ccccc1N/C(N)=N/c1nc(CSc2ccc(C)cc2)cc(=O)[nH]1
COc1ccc(NC(=O)C2(C)CCN2Cc2ccccc2OC(F)F)cc1OC (configuration not stated)
CCCc1cc(C(=O)NCc2ccc(OC)cc2)no1
CCCCCCCCCCn1c2c(c(=N)c3c1CCC3)CCC2
C[C@@H]1CN([C@@H](C)CO)C(=O)c2cc(NC(=O)c3ccncc3)ccc2O[C@@H]1CN(C)Cc1ccncc1
C[C@@H]1CN([C@@H](C)CO)C(=O)c2cc(NC(=O)c3ccncc3)ccc2O[C@H]1CN(C)Cc1ccncc1
C[C@H](CO)N1C[C@H](C)[C@@H](CN(C)CC2CC2)Oc2ccc(NS(C)(=O)=O)cc2CC1=O
C[C@H](CO)N1C[C@H](C)[C@H](CN(C)Cc2ccccc2)Oc2c(NC(=O)Nc3ccc4c(c3)OCO4)cccc2C1=O
COc1ccc(NC(=O)CN2CCC(C(N)=O)(N3CCCCC3)CC2)cc1

From PubChem BioAssay AID652057 (Broad Institute, 2013)
